The results in this text go back to PubChem BioAssay AID1347048 (National Center for Advancing Translational Sciences (NCATS), 2019).

Hit rate of the full screen: of about 76,000 compounds, about 1,200 (1.6%) were called active. Not shown: some 4% with an inconclusive outcome. The call rests on the fitted dose curve. The list comes from a sample in which actives are over-represented; it also holds similar structures and randomly drawn compounds. A call without a number means that no potency is given here.
Potency means the concentration at half of the fitted maximal effect.

This experiment deals with Atrial natriuretic peptide receptor 1 (Homo sapiens) (UniProt P16066). In words: Natriuretic polypeptide receptor (hNpr1) antagonism - Primary qHTS. Further: nearly all actives have a fitted effect of over 60% in size. The following applies: HEK293 hNpr1 GloSensor cGMP, ANP-stimulated luminescence; series mostly up to 46.3 µM. Summed up: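 Compound pre-incubated 30 min at room temperature on GloSensor-loaded HEK293 cells stably carrying hNpr1 and the pGS-40F cGMP biosensor. Stimulation uses hNppA at 0.1 nM final; luminescence is taken at baseline and 20 min post-agonist.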
Chain of Atrial natriuretic peptide receptor 1 (Homo sapiens) (P16066 whole entry, looked up): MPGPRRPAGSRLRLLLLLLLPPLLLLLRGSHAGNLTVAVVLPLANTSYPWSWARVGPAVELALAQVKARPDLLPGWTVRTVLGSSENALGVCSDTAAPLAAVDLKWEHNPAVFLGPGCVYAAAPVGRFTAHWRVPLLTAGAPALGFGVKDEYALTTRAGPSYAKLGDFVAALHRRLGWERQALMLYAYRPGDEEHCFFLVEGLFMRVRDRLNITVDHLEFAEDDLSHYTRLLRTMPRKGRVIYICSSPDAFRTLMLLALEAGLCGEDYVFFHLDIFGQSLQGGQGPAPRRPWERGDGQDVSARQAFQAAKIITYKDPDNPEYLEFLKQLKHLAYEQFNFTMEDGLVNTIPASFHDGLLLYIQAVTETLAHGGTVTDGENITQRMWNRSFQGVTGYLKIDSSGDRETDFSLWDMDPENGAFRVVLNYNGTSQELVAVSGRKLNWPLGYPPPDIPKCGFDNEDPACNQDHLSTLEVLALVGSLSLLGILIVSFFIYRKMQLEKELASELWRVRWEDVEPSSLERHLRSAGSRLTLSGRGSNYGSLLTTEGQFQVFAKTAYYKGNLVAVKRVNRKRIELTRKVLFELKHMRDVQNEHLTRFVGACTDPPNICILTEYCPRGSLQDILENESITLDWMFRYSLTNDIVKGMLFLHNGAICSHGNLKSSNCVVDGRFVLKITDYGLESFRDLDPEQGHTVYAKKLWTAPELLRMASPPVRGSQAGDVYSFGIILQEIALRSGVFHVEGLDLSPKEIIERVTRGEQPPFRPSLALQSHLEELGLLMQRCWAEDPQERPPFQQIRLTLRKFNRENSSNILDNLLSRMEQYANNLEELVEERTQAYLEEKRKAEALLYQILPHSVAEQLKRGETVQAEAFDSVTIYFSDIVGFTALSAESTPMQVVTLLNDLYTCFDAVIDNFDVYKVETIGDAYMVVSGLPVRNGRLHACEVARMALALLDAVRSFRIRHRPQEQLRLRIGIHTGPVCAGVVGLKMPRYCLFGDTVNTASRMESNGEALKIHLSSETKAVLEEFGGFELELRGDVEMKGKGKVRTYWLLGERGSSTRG
(qHTS replaces the single test concentration by a dilution series.)
On to `Cc1ccc(C(=O)N2CCC3(CC2)CC(=O)c2ccccc2O3)cc1`, for which the Potency entry was “inactive”.
Regarding `COc1ccccc1Nc1cnc2ccc(N(C)Cc3cccnc3)nn12`, the Potency is 25.1 µM (active).
The value for `COc1ccc(C2Cn3nnc(C(=O)N4CCN(C(=O)c5cccc(Cl)c5)CC4)c3CO2)cc1` (stereo unspecified) was 7.08 µM (active).
The value for `Cn1cc(-c2cc(-c3cccnc3)c3cncn3c2)cn1` was “inactive”.
Regarding `COc1cccc(CN2Cc3nc(-c4cc(F)cc(F)c4)ccc3OCC2=O)c1`, the Potency result was “inactive”.
The result for `CC1(C(=O)NCC2CCCO2)CCCc2cnc(Nc3ccccc3)nc21` (stereo unspecified) reads “inactive”; that for `O=C(c1cccc(O)c1)N1CCNc2cnc(Nc3cccc(F)c3)nc2C1`, 22.4 µM (active); that for `COCCN1CC(CO)C2(CCN(Cc3ccc(F)c(Cl)c3)CC2)C1` (stereo unspecified), “inactive”.
In the case of `O=C(NCCOc1ccccc1)c1nc2c(o1)CCN(CC1CCCCC1)CC2`, the Potency entry is “inactive”.
The value for `CN(C)c1cccc(-c2cnc(Nc3ccc(N4CCOCC4)cc3)c3c2CCO3)c1` was 25.1 µM (active); that for `Cc1cccc(-n2nc(-c3c(C)nc4scc(CC(=O)NC(C)C(C)C)n4c3=O)cc2C)c1` (stereo unspecified) was “inactive”; that for `O=C(c1ccoc1)N1CCCC(c2nc(CCOCC3CCCC3)no2)C1` (stereo unspecified) was “inactive”.
The result for `O=C(Cn1nc2n(c1=O)CCCC2)Nc1ccc(Cl)cc1` reads “inactive”; that for `COc1ccc(CNC(=O)c2cc3c(s2)CN(C2CC2)C3)cc1OC`, “inactive”; that for `CN(C)Cc1nnc(C2CC(NC(=O)c3cn4cccnc4n3)C2)n1C` (stereo unspecified), “inactive”.
The value for `CN(CCc1cn[nH]c1)c1ccc(-c2nc(-c3ccccc3F)no2)cn1` was 8.91 µM (active); that for `CCCN1CC(Oc2ccc(-c3noc(C4CC4)n3)cc2)C1` was “inactive”; that for `O=C(c1ccoc1)N1CCOc2ccc(CN3CCc4ccccc4C3)cc2C1` was “inactive”.
Turning to `CCCN1C(=O)Cc2ccccc2C1C(=O)NCc1cccc(OC)c1OC` (stereo unspecified), the Potency entry is “inactive”.
The value for `CC(=O)N(C1CC1)C1CCOC2(CCN(C(=O)C3(c4ccccc4)CC3)CC2)C1` (stereo unspecified) was “inactive”.
The result for `COC(=O)N1CCCc2nc(C)nc(-c3ccc(O)cc3)c2C1` reads “inactive”; that for `CCCCSc1nc(N)cc(N2CCCC(OCc3cccnc3)C2)n1` (stereo unspecified), “inactive”; that for `O=C(c1ccc(F)cc1Cl)N1CCC(n2cc(-c3nc(-c4ccccc4)no3)nn2)C1` (stereo unspecified), 3.98 µM (active).
On to `COc1ccccc1-c1[nH]nc2ncc(C(=O)N3CCN(Cc4ccccc4)CC3)nc12`, for which the Potency result is “inactive”.
As to `COc1ccc(CC(=O)N2CCC3(CC2)CC(O)CCO3)cc1OC` (stereo unspecified), the Potency result is “inactive”.
The value for `O=C1NC2(CN([S+](=O)([O-])c3cccc(C(F)(F)F)c3)C2)Oc2ccccc21` was “inactive”; that for `COc1ccc(-c2cc(CC3(NCc4cccc(OC)c4)COC3)no2)cc1` was “inactive”; that for `N#Cc1cccc(CN2CCC(C3=NC(O)c4cc(F)ccc4N3)CC2)c1` (stereo unspecified) was 8.91 µM (active).
Turning to `Cc1cc(C)c(CNC(=O)c2nc(-c3cccc(CO)c3)cc3c2ccn3C)c(=O)[nH]1`, the Potency result was “inactive”.
Regarding `C(=C\c1ccccc1)/CN1CCN(c2ncncn2)CC1`, the Potency result was “inactive”.
Consider `O=C1CCCCCN1C1CCN(Cc2ccc(C(F)(F)F)cc2)CC1`, for which the Potency result is “inactive”.
On to `Cc1nn2c(c1-c1ccccc1-c1ccccc1)N(C(=O)CN1CCOCC1)CCC2`, for which the Potency result is “inactive”.
The result for `CCNC(=O)C1C(c2cccc(NC(=O)c3cccc(C)c3)c2)OC(=O)N1Cc1cccc(Cl)c1` (stereo unspecified) reads “inactive”; that for `CCOc1cccc(-c2nnc(CCC(=O)NCCC(C)C)c(=O)[nH]2)c1`, “inactive”; that for `O=C(NCC1CC1)C1Cn2cccc2C(=O)N1Cc1cccnc1` (stereo unspecified), “inactive”.
The result for `CC(C)c1cc(C2CCCN2CCC(=O)Nc2ccc(C(N)=O)cc2)no1` (stereo unspecified) reads “inactive”; that for `COc1ccc(C)cc1NC(=O)Nc1cccc(-c2ccc(N3CCCCC3)nn2)c1`, 10 µM (active).
The value for `COc1ccc2nc([C@H]3CCN(Cc4ccc(NC(C)=O)cc4)C3)[nH]c2c1` was “inactive”; that for `O=C(c1ccoc1)N1CCN(C(=O)c2nnn3c2COC(c2ccc(Cl)cc2)C3)CC1` (stereo unspecified) was “inactive”.
For `COCCC(=O)N1CCC2(CC1)CC(C(=O)N1CCOCC1)N(C)C2` (stereo unspecified), the Potency entry was “inactive”.
For `COc1ccc(CC(=O)N2CCC(Cc3nc(C(C)C)no3)CC2)cc1Cl`, the Potency entry is “inactive”.
The result for `Cc1nc(-c2ccncc2)ncc1C(C)Nc1ncnc(C)c1C` (stereo unspecified) reads 10 µM (active).
Turning to `Cc1ccccc1-n1nc(CC(N)=O)nc1-c1ccc(Cn2cnnn2)cc1`, the Potency result is “inactive”.
The result for `COc1ccc(C2Cn3nnc(C(=O)N4CCN(C(=O)c5ccc(C)cc5C)CC4)c3CO2)cc1` (stereo unspecified) reads 14.1 µM (active); that for `O=C([C@H]1CCC[C@H](O)C1)N(CCC1=CCCCC1)Cc1ccccc1`, “inactive”.
The result for `CN1CCCC2(CCN(C(=O)c3cccc(N4CCCC4=O)c3)C2)C1=O` (stereo unspecified) reads “inactive”; that for `Cc1ccc(C2Cn3nnc(C(=O)N4CCC(C(=O)Nc5ccc(Cl)cc5)CC4)c3CO2)cc1` (stereo unspecified), “inactive”; that for `O=c1[nH]c(C2CCCN(Cc3ccc(-c4ccsc4)cc3)C2)nc2ccc(F)cc12` (stereo unspecified), “inactive”.
The result for `CC(=O)NC1(C)CN(Cc2ccc(-c3ccc4c(ccn4C)c3)s2)C1` reads 8.91 µM (active).
For the compound `COc1cccc(C(=O)NCC2Cn3cccc3C(=O)N2Cc2ccccc2)c1` (stereo unspecified), the Potency result was “inactive”.
The value for `COc1ccc(CC(=O)N2CCC(Cc3nc(-c4ccccc4)no3)CC2)cc1OC` was 10 µM (active); that for `COc1ccc(-c2[nH]nc3ncc(C(=O)Nc4ccccc4)nc23)c(C)c1` was “inactive”; that for `CCC(=O)N1CCc2oc(C)c(C(=O)NCCN(C)C)c2C1` was “inactive”.
The result for `CC(C)CCN1CCC2(CC1)C(=O)NCN2Cc1ccc(Cl)cc1` reads “inactive”; that for `O=C(c1ccc2cc[nH]c2c1)N1CCC2(CC1)N=C(c1ccc(Cl)cc1)NO2`, 11.2 µM (active); that for `COc1ccc(CN2CCc3nc(C(=O)N4CCOCC4)oc3CC2)cc1OC`, “inactive”.
The result for `O=C(c1ccncc1)N1CCC(Oc2ccccc2)C1` (stereo unspecified) reads “inactive”; that for `CC(C)(C)C(=O)N1CC[C@@H](CC(=O)O)[C@@H](CCN2CCN(c3cccc(C(F)(F)F)c3)CC2)C1`, “inactive”.
In the case of `CCOCCOc1cccc(C(=O)N2CCC3(CCOCC3)CC2)c1`, the Potency entry is “inactive”.
The result for `O=C(Cc1ccc(F)cc1)N1CCCC(c2nn(-c3ccc(Cl)cc3)c(=O)[nH]2)C1` (stereo unspecified) reads “inactive”.
The result for `COc1ccc(C(=O)Nc2cccc(-c3nnc4n3CCCC4)c2)cc1` reads “inactive”.
The result for `COCC1CN(C(C)=O)CC12CCN(Cc1ccccc1OC)CC2` (stereo unspecified) reads “inactive”; that for `CCn1c(C2CCCNC2)nn(Cc2noc(-c3ccc(C)cc3)n2)c1=O` (stereo unspecified), “inactive”.
Turning to `CC1=NS(=O)(=O)N(C)C=C1C(=O)OCc1nc(-c2ccccc2C)no1`, the Potency result was “inactive”.
The value for `CN(Cc1ccccc1)C(=O)C1(C)CCCc2cnc(Nc3cccnc3)nc21` (stereo unspecified) was “inactive”; that for `O=C(Nc1ccc(F)cc1)c1ccc2ccnn2c1` was “inactive”.
For `O=C(NCC1CC1)c1nc2c(o1)CCN(CCc1ccccc1)CC2`, the Potency entry is “inactive”.
Turning to `CC(C)c1noc(-c2cn(C3CCN(C(=O)COc4ccccc4)C3)nn2)n1` (stereo unspecified), the Potency entry was “inactive”.
The result for `Cc1ccc(OCc2nc(C3CCN(C(=O)c4c5c(nc6ccccc46)CCCC5)CC3)no2)cc1` reads “inactive”; that for `O=C(Cc1ccc(F)cc1)N1CCC2(CC1)NC(=O)N(c1ccccc1)N2`, “inactive”.
The result for `Cc1ccnc(N2CCC(c3nnc(-c4ccc(F)cc4)o3)CC2)n1` reads “inactive”; that for `CCOc1ccccc1C(=O)N1CCC(c2n[nH]c(=O)n2-c2ccc(C)cc2)CC1`, “inactive”; that for `O=C(c1ccccc1)N1CCOc2ccc(CN3CCc4ccccc4C3)cc2C1`, “inactive”.
The result for `Cc1noc(C)c1-c1cc(-c2ccccc2Oc2ccccc2)cn2cncc12` reads 28.2 µM (active); that for `COc1ccc(-c2nc(C3CC(=O)N(c4ccc(F)c(Cl)c4)C3)no2)cc1OC` (stereo unspecified), “inactive”; that for `O=C(NC1CCCC1)N1CCCC(c2noc(COc3ccccc3)n2)C1` (stereo unspecified), “inactive”.
As to `COc1cccc(C(=O)N2CCC(Cc3nc(-c4cnccn4)no3)CC2)c1`, the Potency result is “inactive”.
The result for `O=c1[nH]c(C2CCN(Cc3ccccc3)CC2)nc2ccc(F)cc12` reads “inactive”; that for `COc1cccc(CNC(=O)Cn2c(N(C)Cc3ccccc3)nc(C)cc2=O)c1OC`, 15.8 µM (active).
The result for `Cc1cnc(CC2CCN(C(=O)c3cccc4[nH]ccc34)CC2)n1CC1CC1` reads “inactive”; that for `CC(=O)N1CCCC(c2nn(-c3ccccc3)c(=O)[nH]2)C1` (stereo unspecified), “inactive”; that for `CC(=O)N1CCC(NC[C@H]2O[C@H](Cc3cc(-c4cccc(O)c4)on3)CC[C@@H]2O)CC1`, 25.1 µM (active).
The value for `COc1ccc(CN2C=C(C(=O)OCc3nc(C)no3)C(C)=NS2(=O)=O)cc1` was “inactive”.
With `COC(=O)c1c(NC(C)=O)c2cc(NC3CCCCCC3)cnc2n1CC1CCCO1` (stereo unspecified), the Potency result was “inactive”.
In the case of `COc1ccc(CNC(=O)N2CCC3(CC2)CC(N(C(C)=O)C2CC2)CCO3)cc1` (stereo unspecified), the Potency entry was “inactive”.
Regarding `Cn1cnc(S(=O)(=O)N2CCCC(Cc3noc(-c4cnccn4)n3)C2)c1` (stereo unspecified), the Potency entry is “inactive”.
The result for `CN(C)c1cccc(-c2cnc(Nc3cnccn3)c3c2CCO3)c1` reads “inactive”; that for `COc1ccc(OCC2(C)COc3ccc(C(=O)NC4CCOCC4)cc3N2)cc1` (stereo unspecified), “inactive”.
As to `CCCNc1ccc2nnc(C)n2n1`, the Potency entry is “inactive”.
The result for `O=c1[nH]c(C2CCCN(Cc3ccccn3)C2)nn1-c1ccc(Cl)cc1` (stereo unspecified) reads 5.01 µM (active); that for `COCC(=O)NC[C@H]1CCN(Cc2cn(C)c3ccccc23)C[C@H]1N(C)C`, “inactive”.
The value for `COc1ccccc1C(=O)N1CCCC(n2cc(-c3nc(-c4ccccc4)no3)nn2)C1` (stereo unspecified) was 4.47 µM (active); that for `COc1ccccc1Nc1cnc2ccc(-c3ccc(OC)c(OC)c3)nn12` was “inactive”; that for `O=c1c2c(n(Cc3ccccc3)n1-c1ccccc1)CN(Cc1ccn[nH]1)CC2` was “inactive”.
The result for `COc1ccc(-n2nc(C)c([C@H]3C=C[C@@H](OC(=O)Nc4cccc(F)c4)C3)c2C)cc1` reads 20 µM (active); that for `COc1cccc(C(C(=O)O)N2CCN(c3ccccn3)CC2)c1OC` (stereo unspecified), “inactive”.
For the compound `O=C(c1ccc(-c2ccc(N3CCCCC3)nc2)cc1)N1CCOCC1`, the Potency entry was “inactive”.
On to `COc1ccc(C(=O)N2CCCC(Cc3nc(C4CCOCC4)no3)C2)cc1` (stereo unspecified), for which the Potency entry is “inactive”.
The value for `Cc1nn(-c2ccc(C(C)C)cc2)c(C)c1[C@@H]1C=C[C@@H](NC(=S)NCC(C)C)C1` was 28.2 µM (active).
The value for `COCCCNC(=O)c1ccc2c(c1)n(Cc1cccc(OC)c1)c(=O)c1ccnn12` was “inactive”.
The result for `COc1ccc(-c2nc3c(c(=O)[nH]2)CCN(C(=O)Cc2ccc(OC)c(Cl)c2)C3)cc1` reads “inactive”.
